# Sampled rows, rich in hits. Any-hit rate of the full collection: about 3.6%.
# Pf apPOL block: Pf-apPOL DNA polymerase inhibition; hit rate 0.25% among 210,000; inhibition, % at 10 µM; Recombinant Pf-apPOL, molecular beacon fluorescence, 1.5 h; AID 1794808
# mHTT CaM bind: inhibitors of human mutant huntingtin-calmodulin interaction; hit rate 3.6% among 190,000; inhibition, % at 15 µM; P42858; AlphaScreen His-mHTT/GST-CaM binding, luminescence;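 note: 0% = both proteins with DMSO and 100% = one protein alone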
# Target sequence (P42858 whole entry, looked up, stated change not applied): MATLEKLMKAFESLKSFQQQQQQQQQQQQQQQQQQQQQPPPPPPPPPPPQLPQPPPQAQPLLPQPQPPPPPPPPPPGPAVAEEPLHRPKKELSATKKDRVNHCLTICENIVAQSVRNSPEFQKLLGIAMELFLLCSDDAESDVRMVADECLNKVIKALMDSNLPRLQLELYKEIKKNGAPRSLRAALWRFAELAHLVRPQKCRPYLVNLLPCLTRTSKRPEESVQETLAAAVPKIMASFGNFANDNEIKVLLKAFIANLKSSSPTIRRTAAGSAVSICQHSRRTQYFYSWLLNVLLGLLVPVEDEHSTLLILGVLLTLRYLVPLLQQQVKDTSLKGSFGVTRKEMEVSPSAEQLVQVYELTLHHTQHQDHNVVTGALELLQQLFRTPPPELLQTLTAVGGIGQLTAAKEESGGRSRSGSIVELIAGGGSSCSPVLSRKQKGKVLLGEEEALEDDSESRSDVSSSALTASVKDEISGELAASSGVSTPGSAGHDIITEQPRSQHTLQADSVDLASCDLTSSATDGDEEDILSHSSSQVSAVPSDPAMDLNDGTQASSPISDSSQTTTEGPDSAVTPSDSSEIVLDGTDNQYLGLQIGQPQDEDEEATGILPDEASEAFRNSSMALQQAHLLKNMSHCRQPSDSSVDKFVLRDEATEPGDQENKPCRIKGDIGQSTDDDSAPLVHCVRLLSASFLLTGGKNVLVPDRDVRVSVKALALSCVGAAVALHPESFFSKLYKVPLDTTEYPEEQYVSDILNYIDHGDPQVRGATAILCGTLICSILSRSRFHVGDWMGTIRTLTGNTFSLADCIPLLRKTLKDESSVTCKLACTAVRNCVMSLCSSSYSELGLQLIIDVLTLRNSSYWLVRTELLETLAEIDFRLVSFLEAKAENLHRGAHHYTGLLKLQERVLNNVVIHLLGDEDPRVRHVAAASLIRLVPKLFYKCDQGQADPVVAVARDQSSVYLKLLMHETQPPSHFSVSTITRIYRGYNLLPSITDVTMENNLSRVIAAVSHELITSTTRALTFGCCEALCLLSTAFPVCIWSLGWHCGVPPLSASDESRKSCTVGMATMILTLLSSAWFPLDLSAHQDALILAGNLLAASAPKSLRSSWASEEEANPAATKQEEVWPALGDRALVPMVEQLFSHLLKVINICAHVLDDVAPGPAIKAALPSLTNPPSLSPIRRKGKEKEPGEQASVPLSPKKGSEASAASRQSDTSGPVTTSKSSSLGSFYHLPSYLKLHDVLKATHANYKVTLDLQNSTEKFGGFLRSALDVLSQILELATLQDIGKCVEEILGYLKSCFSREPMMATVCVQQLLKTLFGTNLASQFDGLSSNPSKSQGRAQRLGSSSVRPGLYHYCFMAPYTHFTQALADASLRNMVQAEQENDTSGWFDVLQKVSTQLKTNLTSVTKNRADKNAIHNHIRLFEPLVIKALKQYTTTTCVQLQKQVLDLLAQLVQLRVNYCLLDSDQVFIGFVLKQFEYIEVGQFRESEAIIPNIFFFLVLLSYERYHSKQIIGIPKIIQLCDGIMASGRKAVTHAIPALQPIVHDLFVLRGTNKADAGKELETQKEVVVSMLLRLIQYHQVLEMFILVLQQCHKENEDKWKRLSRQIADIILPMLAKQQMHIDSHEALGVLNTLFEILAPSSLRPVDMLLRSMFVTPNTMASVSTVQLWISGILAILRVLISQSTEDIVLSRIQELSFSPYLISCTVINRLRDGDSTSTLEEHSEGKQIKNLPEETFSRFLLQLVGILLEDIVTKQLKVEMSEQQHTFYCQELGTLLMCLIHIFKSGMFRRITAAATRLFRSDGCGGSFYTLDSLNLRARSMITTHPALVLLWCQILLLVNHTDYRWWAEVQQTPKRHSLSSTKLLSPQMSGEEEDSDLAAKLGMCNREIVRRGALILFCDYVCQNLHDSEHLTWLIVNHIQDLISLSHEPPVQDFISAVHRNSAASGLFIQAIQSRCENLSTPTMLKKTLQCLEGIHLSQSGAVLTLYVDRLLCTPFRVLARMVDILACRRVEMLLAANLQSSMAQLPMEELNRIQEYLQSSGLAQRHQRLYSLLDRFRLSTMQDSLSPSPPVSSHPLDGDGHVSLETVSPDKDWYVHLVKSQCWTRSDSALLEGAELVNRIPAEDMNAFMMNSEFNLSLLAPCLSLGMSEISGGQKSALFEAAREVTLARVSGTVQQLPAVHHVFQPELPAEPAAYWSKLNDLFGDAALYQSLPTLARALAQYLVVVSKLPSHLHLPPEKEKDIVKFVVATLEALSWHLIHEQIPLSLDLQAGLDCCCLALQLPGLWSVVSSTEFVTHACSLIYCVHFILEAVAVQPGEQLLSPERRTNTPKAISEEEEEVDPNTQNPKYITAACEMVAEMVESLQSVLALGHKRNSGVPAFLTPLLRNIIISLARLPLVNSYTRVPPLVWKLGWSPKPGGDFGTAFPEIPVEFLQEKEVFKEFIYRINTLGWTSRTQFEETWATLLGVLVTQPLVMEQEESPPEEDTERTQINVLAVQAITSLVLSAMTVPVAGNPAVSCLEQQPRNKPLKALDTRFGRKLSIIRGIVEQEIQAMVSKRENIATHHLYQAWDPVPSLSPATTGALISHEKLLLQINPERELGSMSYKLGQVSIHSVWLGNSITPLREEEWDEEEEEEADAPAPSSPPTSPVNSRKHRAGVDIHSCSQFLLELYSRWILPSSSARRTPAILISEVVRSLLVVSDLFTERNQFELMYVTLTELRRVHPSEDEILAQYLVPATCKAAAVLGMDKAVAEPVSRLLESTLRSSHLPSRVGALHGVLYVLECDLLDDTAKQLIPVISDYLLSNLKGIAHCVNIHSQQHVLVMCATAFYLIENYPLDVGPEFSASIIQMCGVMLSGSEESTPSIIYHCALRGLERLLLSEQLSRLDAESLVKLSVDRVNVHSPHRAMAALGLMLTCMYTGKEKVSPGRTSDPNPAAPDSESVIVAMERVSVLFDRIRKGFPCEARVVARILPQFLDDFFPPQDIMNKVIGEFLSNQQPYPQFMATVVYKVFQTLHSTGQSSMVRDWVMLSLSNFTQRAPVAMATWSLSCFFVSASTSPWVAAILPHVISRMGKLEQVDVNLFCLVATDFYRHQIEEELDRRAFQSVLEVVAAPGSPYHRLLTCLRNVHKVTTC
# An asterisk follows results filed as active; i = inactive; . = no result given; + = active, no number; ! = not confirmed by another sample. Cut-off read from the data, not from the text of the source: active = inhibition above about 50%; inactive = the rest.
SMILES,Pf apPOL block,mHTT CaM bind
Cc1nc(-c2cccnc2)nc2c1CCC(=O)N2CCC1=CCCCC1,5,57*
CC1=C(Br)C(=O)c2ccccc2C1=O,-4,17
CCN1CCN(C(=O)C2CCCN(c3nnc4c(Cl)cccn34)C2)CC1 (configuration not stated),0,14
COc1cc(C(=O)Nc2ccc3c(c2)ncn3-c2ccc(C)cc2)cc(OC)c1OC,-3,53*
Cc1ccc(NC(=O)CN2C(=O)NC3(CCC(C)CC3)C2=O)cc1F (configuration not stated),-2,4
CC(=O)N1CC2(C(C)C)CN(C(C)=O)CC(C(C)C)(C1)C2=O,-4,-2
COc1ccc(-c2ccccc2)cc1NCc1ccccn1,-12,72*
N#CC1=C(S)NC(O)(c2ccccc2)C([n+]2ccc3ccccc3c2)C1c1ccncc1 (configuration not stated),0,38
O=C(Cn1cnc([N+](=O)[O-])n1)Nc1cc(Oc2cccnc2)cc([N+](=O)[O-])c1,2,6
Cc1ccccc1CNC(=O)c1cc2n(n1)CCCN(Cc1ccc(Cl)cc1)C2=O,-4,52*
CCOc1ccc(N2C(=O)Nc3ccc(Br)cc3C2(O)C(=O)NC(C)C)cc1 (configuration not stated),-7,7
C=CCNc1nc(Cl)nc(Nc2ccc(I)cc2)n1,-4,-1
O=C(Nc1ccc(Cl)cc1Cl)C1CC(=O)N(c2ccc(F)cc2)C1 (configuration not stated),-11,0
COc1ccccc1CN1COc2ccc3c(c2C1)OC(=Cc1cccnc1)C3=O,-10,3
Cc1ccc(-c2n[nH]c3c2CN(C(=O)c2ccoc2)CC3)cc1,-9,10
Cc1ccc(S(=O)(=O)Nc2ccc(Nc3ccc(-n4cccn4)nn3)cc2)c(C)c1,-2,100*
COc1cccc(NC(=O)c2ccc([N+](=O)[O-])c(C)c2)c1,-3,-1
O=C(NC(Nc1ccc(Cl)c(Cl)c1)C(=O)c1ccccc1)c1cccs1 (configuration not stated),-7,90*
COc1ccc(-c2csc(Nc3cccc(O)c3)n2)cc1OC,3,68*
Cc1cc(C)n(-c2nncn2N)n1,-1,5
O=C(Nc1ccc(C(F)(F)F)cc1[N+](=O)[O-])O[C@H]1[C@H](Cc2ccccc2)NS(=O)(=O)[C@H]2C[C@@H]3C=C[C@]12O3,-5,65*
O=C(NC(Nc1ccccc1Cl)C(Cl)(Cl)Cl)c1cccc([N+](=O)[O-])c1 (configuration not stated),-4,74*
COc1cc(OC)c(OC)cc1/C=C1\NC(=O)N(Cc2ccc(Cl)cc2)C1=O,-9,-1
O=C(CSc1cccs1)NC1=NN(c2ccccc2)C(=O)C1,-2,82*
Cc1[nH]nc(-c2ccc(OC(C)C)cc2O)c1Oc1ccccc1,7,67*
SMILES,Pf apPOL block,mHTT CaM bind
CC(C)(C)N=C1Nc2ccccc2NC12CCCN(C(=O)Cc1cccs1)C2 (configuration not stated),0,64*
CS(=O)(=O)N1CCN(c2ccc([N+](=O)[O-])cc2Cl)CC1,-1,1
COc1ccc(C2CC(C(F)(F)F)n3ncc(C(=O)N4CCC(C)CC4)c3N2)cc1OC (configuration not stated),2,27
Cc1cccc(N2CCN(C(=O)C3CCN(c4nnc(-c5ccccc5)o4)CC3)CC2)c1,1,2
COc1cccc(C2C3=C(CC(C)(C)CC3=O)NC3=C2C(=O)c2ccccc23)c1OC (configuration not stated),-6,44
CC(C)c1ccc(/C=C2/N=C(c3ccccc3)OC2=O)cc1,2,1
C=CCNC(=O)c1cnn2c(C(F)(F)F)cc(-c3ccccc3)nc12,-4,51*
COc1cccc(C2CC(C(F)(F)F)n3ncc(C(=O)NCc4ccc(F)cc4)c3N2)c1 (configuration not stated),-7,64*
COc1ccc(C(=O)Nc2nnc(-c3ccccc3)o2)cc1OC,-4,12
O=C(Nc1nc2c(s1)CCCC2)c1coc(NC(=O)c2cccs2)n1,-100,28
O=C1c2ccc3ccccc3c2-c2cccc3cccc1c23,23,.
COc1ccc(CCNC(=O)c2ccc3[nH]c4c(c3c2)CN(C(C)=O)CC4)cc1OC,-8,46
COc1ccccc1NC(=O)NCC(O)c1cccs1 (configuration not stated),0,-16
N#Cc1cccc(CN2CCCC(c3n[nH]c(C4CC4)n3)C2)c1 (configuration not stated),1,-8
COc1cccc2c1OC(c1ccc(SC)cc1)N1N=C(c3ccco3)CC21 (configuration not stated),-17,50
Cc1ccnc(Nc2nc(CC(=O)NCc3ccco3)cs2)c1,16,68*
CSc1ccccc1NC(=O)Cc1csc(NC(=O)c2ncccn2)n1,-24,100*
O=C(Nc1cnc(-c2cccc(Cl)c2)nc1)c1nccc2ccccc12,-2,-7
COc1ccccc1N(CC(N)=O)S(=O)(=O)c1ccccc1,-5,-6
CC(C)(Oc1ccc(Cl)cc1)C(=O)NC1CCCC1,-1,-12
COc1cc(S(=O)(=O)NCc2ccc3c(c2)OCO3)c(OC)cc1Br,-9,0
COc1ccc(-c2noc(C3CCCN3C(=O)c3cc(F)ccc3F)n2)cc1 (configuration not stated),0,-2
Cc1cc(C)c(S(=O)(=O)N2CCC(CN3CCCC(C)C3)CC2)cc1C (configuration not stated),-3,-1
Cc1cc(O)c(C(c2cccnc2)c2c(O)cc(C)oc2=O)c(=O)o1,0,3
CCN1CCN(C2CCN(C(=O)c3ccc(C)cc3)CC2)C1=O,-5,-9
SMILES,Pf apPOL block,mHTT CaM bind
Brc1ccc(Nc2nc(-c3cccnc3)nc3ccccc23)cc1,-1,12
CCN1CCN(c2cc(Oc3cccc(C)c3)ncn2)CC1,-7,-1
CCOc1ccccc1NC(=O)N1CCC2(CC1)Nc1cc(F)ccc1-n1cccc12,4,52*
Cc1nc2c(oc3nc(-c4ccoc4)c4c(c32)CC(C)(C)OC4)c(-c2ccccc2)c1C(=O)O,-7,74*!
COc1ccc(C(=O)Nc2ccc(S(N)(=O)=O)cc2)cc1I,-3,14
Cn1c2ccc(Br)cc2c2nnc(SCN3C(=O)c4ccccc4C3=O)nc21,-3,-2
CC(C)(C)c1cc(C(=O)O)cc(C(C)(C)C)c1O,3,-8
S=c1[nH]nc(-c2cc(-c3ccccc3)n[nH]2)n1/N=C/C=C/c1ccco1,.,+
O=[N+]([O-])c1ccc(S(=O)(=O)/C=C/C=C/N2CCCCC2)cc1,7,93*
O=[N+]([O-])c1ccc(S(=O)(=O)N2CC3C4C=CC(C4)C3C2)cc1 (configuration not stated),8,4
CC(=NO)C12CC3CC(CC(C3)C1)C2,-6,-1
O=S(=O)(Nc1ccc2c(c1)OC1(CCCC1)O2)c1ccc2c(c1)Cc1ccccc1-2,.,63*
COc1ccc(CN2CCN(C(=O)c3cccn3C)CC2)cn1,0,8
C[C@@H](c1ccccc1)N1C[C@@H](COCc2ccccc2)Oc2cc(N3CC[C@@H](O)C3)ccc2S1(=O)=O,-4,56*
O=C(Cc1cccs1)Nc1cccc([N+](=O)[O-])c1,-6,11
O=c1[nH]c(=O)c2c(-c3ccccc3)csc2[nH]1,-1,-3
Cc1cc2n(n1)CCC(=O)N2CCCC(=O)N1CCN(c2cc(Cl)ccc2C)CC1,-6,84*

# Bioassay records as filed in PubChem.
